# Records with an inconclusive call do not appear. Active and inactive are the calls of the source. Rule for the calls, unless noted: active = hit-call score of the fitted dose curve at least 0.9, where 1 is the maximum; inactive = score below 0.9.
# What was measured:
# [1] = ATG_AP_2_CIS: Attagene CIS-FACTORIAL HepG2 Assay for human Activator Protein 2 (AP-2) (AID 2282932); settings: HepG2 AP-2 cis-reporter, Attagene transcription factor profiling; actives raise or lower the signal
# Summary of the method: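 Cells (HepG2) transfected with promoter-driven reporter constructs, treated 24 h. Total RNA reverse-transcribed, reporter cDNA PCR-amplified, FAM-labelled by primer extension, digested, resolved by capillary electrophoresis. Activity fitted both directions versus DMSO.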
# [2] = ATG_M_61_CIS: Attagene CIS-FACTORIAL HepG2 Assay for M61 Transcription Factor (Internal Marker) (AID 2282937); settings: HepG2 Attagene CIS-FACTORIAL M61 internal marker reporter; actives raise or lower the signal
# Summary of the method: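 HepG2 cells transiently transfected with cis-element-driven multiple reporter transcription units, dosed for 24 h. Reporter mRNA measured by RT-PCR, 6-FAM primer-extension labelling, HpaI digestion and capillary electrophoresis; bidirectional fit versus DMSO baseline.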
# [3] = ATG_PXRE_CIS: Attagene CIS-FACTORIAL HepG2 Assay for human Pregnane X Receptor Element (PXRE) (AID 2282957); settings: HepG2 Attagene CIS-FACTORIAL PXRE reporter, mRNA; actives raise or lower the signal
# Summary of the method: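 Using HepG2 transfected with multiple reporter transcription units, endogenous factor-driven transcription was scored as reporter mRNA after 24 h exposure.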
# [4] = ATG_SREBP_CIS: Attagene CIS-FACTORIAL HepG2 Assay for human Sterol Regulatory Element Binding (SREBP) (AID 2282962); settings: HepG2 Attagene cis-factorial SREBP reporter, mRNA; actives raise or lower the signal
# Summary of the method: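 Endogenous factor activity is measured in HepG2 through multiplexed reporter units under cis-element control. Following a 24 h incubation, reporter transcripts are reverse-transcribed, PCR-amplified and sized by capillary electrophoresis; activity is fitted in both directions relative to DMSO.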
# [5] = ATG_Oct_MLP_CIS: Attagene CIS-FACTORIAL HepG2 Assay for human Octamer-Binding Transcription Factor (Oct) (AID 2282993); settings: HepG2 Attagene cis-factorial Oct reporter, mRNA; actives raise or lower the signal
# Summary of the method: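 Read-out: reporter mRNA via RT-PCR plus capillary electrophoresis of 6-FAM-labelled fragments. Transiently transfected HepG2, 24 h exposure, endogenous TF activity on cis elements. Gain or loss of signal fitted relative to DMSO.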
# [6] = molecular target: human Peroxisome Proliferator-activated Receptor alpha (PPARa), PPARA (gene 5465) (UniProt Q07869); assay: ATG_PPARa_TRANS: Attagene TRANS-FACTORIAL HepG2 Assay for human Peroxisome Proliferator-activated Receptor alpha (PPARa) (AID 2283001; active = hit-call score of the fitted dose curve at least 0.9, where 1 is the maximum)
# human Peroxisome Proliferator-activated Receptor alpha (PPARa), PPARA (gene 5465), sequence (Q07869 whole entry, looked up): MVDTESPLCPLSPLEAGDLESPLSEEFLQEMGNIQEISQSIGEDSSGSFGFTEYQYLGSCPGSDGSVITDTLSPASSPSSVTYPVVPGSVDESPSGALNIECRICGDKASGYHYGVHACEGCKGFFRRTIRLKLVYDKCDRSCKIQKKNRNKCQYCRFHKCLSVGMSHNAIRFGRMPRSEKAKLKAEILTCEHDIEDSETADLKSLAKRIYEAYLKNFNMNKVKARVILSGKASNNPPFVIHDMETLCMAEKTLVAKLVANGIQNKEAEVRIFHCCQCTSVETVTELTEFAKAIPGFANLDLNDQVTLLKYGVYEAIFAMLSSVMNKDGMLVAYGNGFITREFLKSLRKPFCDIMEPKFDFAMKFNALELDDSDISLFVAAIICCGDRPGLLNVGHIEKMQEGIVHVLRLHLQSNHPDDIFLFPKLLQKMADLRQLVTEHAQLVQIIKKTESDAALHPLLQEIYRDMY
# Summary of the method: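 Cells (HepG2) are transfected with multiple reporter transcription units, exposed to chemical for 24 h, then total RNA is reverse-transcribed and amplified. Labelled products are quantified by capillary electrophoresis; induction is referenced to DMSO.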
# [7] = molecular target: human Thyroid Receptor alpha (THRa1), THRA (gene 7067) (UniProt P10827); assay: ATG_THRa1_TRANS: Attagene TRANS-FACTORIAL HepG2 Assay for human Thyroid Receptor alpha (THRa1) (AID 2283014; active = hit-call score of the fitted dose curve at least 0.9, where 1 is the maximum)
# human Thyroid Receptor alpha (THRa1), THRA (gene 7067), sequence (P10827 whole entry, looked up, the tested form may be a part): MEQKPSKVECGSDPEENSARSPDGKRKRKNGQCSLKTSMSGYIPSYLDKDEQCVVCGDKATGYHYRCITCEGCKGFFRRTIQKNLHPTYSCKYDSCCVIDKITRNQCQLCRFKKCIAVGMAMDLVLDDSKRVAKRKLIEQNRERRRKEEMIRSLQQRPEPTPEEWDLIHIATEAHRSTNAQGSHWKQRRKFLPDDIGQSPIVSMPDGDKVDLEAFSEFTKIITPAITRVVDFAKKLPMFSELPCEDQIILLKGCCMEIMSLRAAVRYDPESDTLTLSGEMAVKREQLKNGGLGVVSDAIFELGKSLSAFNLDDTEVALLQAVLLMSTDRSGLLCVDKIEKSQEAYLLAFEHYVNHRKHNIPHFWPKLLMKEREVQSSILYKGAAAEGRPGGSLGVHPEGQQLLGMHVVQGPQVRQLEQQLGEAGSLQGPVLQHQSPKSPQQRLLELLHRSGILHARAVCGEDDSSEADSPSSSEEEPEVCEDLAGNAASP
# Summary of the method: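 Reporter transcript induction, read by capillary electrophoresis of 6-FAM-labelled RT-PCR products, reflects activity of a transfected THRa1-Gal4 fusion in HepG2 liver cells. Cells were dosed for 24 h; activity was fitted in the positive direction against DMSO.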
# [8] = ACEA_ER_AUC_viability: ACEA Biosciences xCELLigence Real-Time Cell Analysis on Estrogen Receptor Agonism for Viability (AID 2283782; active = hit-call score of the fitted dose curve at least 0.9, where 1 is the maximum;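 note: hit means loss of impedance signal meaning reduced cell growth or viability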)
# Summary of the method: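 Continuous-exposure impedance cell analysis uses T-47D cells in charcoal-stripped serum, eight 1:4 dilutions topping at 100 uM final, biological duplicate. Area under the growth curve at 80 h is fitted against DMSO baseline.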
# [9] = molecular target: Aryl hydrocarbon receptor (Homo sapiens) (UniProt P35869); assay: ATG_Ahr_CIS: Attagene CIS-FACTORIAL HepG2 Assay for human Aryl Hydrocarbon Receptor (Ahr) (AID 2282930); settings: HepG2 AhR cis-factorial reporter transcription; actives raise or lower the signal
# Aryl hydrocarbon receptor (Homo sapiens), sequence (P35869 whole entry, looked up): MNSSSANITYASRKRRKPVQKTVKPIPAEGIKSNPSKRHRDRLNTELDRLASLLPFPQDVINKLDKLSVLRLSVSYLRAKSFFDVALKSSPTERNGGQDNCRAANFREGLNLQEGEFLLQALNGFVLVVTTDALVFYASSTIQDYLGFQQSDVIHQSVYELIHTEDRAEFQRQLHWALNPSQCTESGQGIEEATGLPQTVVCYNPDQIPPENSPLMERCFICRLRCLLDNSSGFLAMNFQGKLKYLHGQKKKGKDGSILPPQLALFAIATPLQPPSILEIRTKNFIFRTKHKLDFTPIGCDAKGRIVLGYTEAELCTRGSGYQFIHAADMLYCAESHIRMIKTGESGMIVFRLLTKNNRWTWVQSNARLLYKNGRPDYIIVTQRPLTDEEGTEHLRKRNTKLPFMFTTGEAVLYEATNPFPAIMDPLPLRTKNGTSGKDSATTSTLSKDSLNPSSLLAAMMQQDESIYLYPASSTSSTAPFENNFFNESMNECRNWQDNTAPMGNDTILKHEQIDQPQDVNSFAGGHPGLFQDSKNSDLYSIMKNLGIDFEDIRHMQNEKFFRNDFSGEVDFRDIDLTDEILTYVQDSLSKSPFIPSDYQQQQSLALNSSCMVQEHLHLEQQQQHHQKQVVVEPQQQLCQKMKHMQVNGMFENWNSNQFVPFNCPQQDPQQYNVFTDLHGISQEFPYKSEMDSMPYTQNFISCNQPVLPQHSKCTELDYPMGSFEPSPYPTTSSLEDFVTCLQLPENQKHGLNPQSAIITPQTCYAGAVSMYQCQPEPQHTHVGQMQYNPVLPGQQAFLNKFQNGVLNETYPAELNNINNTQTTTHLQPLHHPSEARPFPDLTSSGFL
# Summary of the method: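 Values derive from bidirectional fitting against DMSO negative control. Underlying signal: cis-element reporter mRNA in transiently transfected HepG2, harvested 24 h post-dose and measured by RT-PCR plus capillary electrophoresis.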
# [10] = molecular target: Transcription factor E2F1 (Homo sapiens) (UniProt Q01094); assay: ATG_E2F_CIS: Attagene CIS-FACTORIAL HepG2 Assay for human E2F Transcription Factor 1 (AID 2282935); settings: HepG2 Attagene cis-reporter, E2F reporter RNA transcripts; actives raise or lower the signal
# Transcription factor E2F1 (Homo sapiens), sequence (Q01094 whole entry, looked up): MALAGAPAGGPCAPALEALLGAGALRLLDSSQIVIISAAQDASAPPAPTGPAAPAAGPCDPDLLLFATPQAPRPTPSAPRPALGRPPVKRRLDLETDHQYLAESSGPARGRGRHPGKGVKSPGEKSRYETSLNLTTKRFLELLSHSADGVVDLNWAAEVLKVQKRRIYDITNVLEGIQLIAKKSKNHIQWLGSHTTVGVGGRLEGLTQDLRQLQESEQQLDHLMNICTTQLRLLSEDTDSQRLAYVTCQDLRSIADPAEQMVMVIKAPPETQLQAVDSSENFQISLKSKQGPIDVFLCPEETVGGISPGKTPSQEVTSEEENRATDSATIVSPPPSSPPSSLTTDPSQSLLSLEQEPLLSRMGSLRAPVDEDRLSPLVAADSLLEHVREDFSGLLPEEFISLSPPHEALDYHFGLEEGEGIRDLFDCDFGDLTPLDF
# Summary of the method: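 First, HepG2 cells were transfected with reporter transcription units. Next, they were dosed for 24 h. Then RNA was isolated, converted to cDNA, PCR-amplified, FAM-labeled, HpaI-digested and analyzed by capillary electrophoresis.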
# [11] = ATG_GLI_CIS: Attagene CIS-FACTORIAL HepG2 Assay for human Zinc Finger Protein GLI1 (AID 2282945); settings: HepG2, Attagene cis-factorial reporter mRNA, GLI element; actives raise or lower the signal
# Summary of the method: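 HepG2 cells transiently transfected with cis-promoter multiplexed reporter units report endogenous transcription factor activity. After 24 h chemical exposure, reporter mRNA was quantified by RT-PCR, 6-FAM labelling, HpaI digestion and capillary electrophoresis, with bidirectional fitting against DMSO.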
# [12] = ATG_PBREM_CIS: Attagene CIS-FACTORIAL HepG2 Assay for human Phenobarbital-responsive Enhancer Module (PBREM) (AID 2282955); settings: HepG2 PBREM cis-reporter, Attagene multiplexed transcription; actives raise or lower the signal
# Summary of the method: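 HepG2 cells transiently transfected with multiple cis-regulated reporter transcription units; endogenous factor activity at the PBREM element measured as reporter mRNA 24 h after dosing, via RT-PCR and capillary electrophoresis of fluorescent fragments; bidirectional fitting versus DMSO.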
# [13] = ATG_PPRE_CIS: Attagene CIS-FACTORIAL HepG2 Assay for human Peroxisome Proliferator-activated Response Element (PPRE) (AID 2282958); settings: HepG2 PPRE cis-element reporter, Attagene transcription factor profiling; actives raise or lower the signal
# Summary of the method: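 HepG2 cells transiently transfected with multiplexed cis-element reporter units measure endogenous transcription factor activity. After 24 h compound exposure, reporter mRNA is quantified by RT-PCR, 6-FAM labeling, HpaI digestion and capillary electrophoresis; bidirectional fits are made against DMSO baseline.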
# [14] = molecular target: Peroxisome proliferator-activated receptor gamma (Homo sapiens) (UniProt P37231); assay: ATG_PPARg_TRANS: Attagene TRANS-FACTORIAL HepG2 Assay for human Peroxisome Proliferator-activated Receptor-gamma (PPARg) (AID 2283007; active = hit-call score of the fitted dose curve at least 0.9, where 1 is the maximum)
# Peroxisome proliferator-activated receptor gamma (Homo sapiens), sequence (P37231 whole entry, looked up, the tested form may be a part): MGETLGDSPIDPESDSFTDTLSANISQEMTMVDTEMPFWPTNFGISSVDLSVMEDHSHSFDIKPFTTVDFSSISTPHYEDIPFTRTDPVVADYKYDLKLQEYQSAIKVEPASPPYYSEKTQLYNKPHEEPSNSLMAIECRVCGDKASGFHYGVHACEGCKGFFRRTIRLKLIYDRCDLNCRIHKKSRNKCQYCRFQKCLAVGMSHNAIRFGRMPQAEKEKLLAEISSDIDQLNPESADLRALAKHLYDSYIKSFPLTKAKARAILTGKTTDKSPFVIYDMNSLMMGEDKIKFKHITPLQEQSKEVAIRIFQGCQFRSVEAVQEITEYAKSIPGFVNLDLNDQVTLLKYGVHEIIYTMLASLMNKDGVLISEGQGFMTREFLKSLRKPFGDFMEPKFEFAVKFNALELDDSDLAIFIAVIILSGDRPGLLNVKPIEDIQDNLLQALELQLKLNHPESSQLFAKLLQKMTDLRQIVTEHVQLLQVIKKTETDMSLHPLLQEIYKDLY
# Summary of the method: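 HepG2 cells transiently transfected with multiplexed GAL4-UAS reporter units and exogenous chimeric NR-Gal4 proteins; reporter mRNA quantified after 24 h compound exposure by RT-PCR, fluorescent labelling, HpaI digestion and capillary electrophoresis; gain-of-signal fitted versus DMSO baseline.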
# [15] = molecular target: Retinoic acid receptor RXR-alpha (Homo sapiens) (UniProt P19793); assay: ATG_RXRa_TRANS: Attagene TRANS-FACTORIAL HepG2 Assay for human Retinoid X Receptor alpha (RXRa) (AID 2283012; active = hit-call score of the fitted dose curve at least 0.9, where 1 is the maximum)
# Retinoic acid receptor RXR-alpha (Homo sapiens), sequence (P19793 whole entry, looked up, the tested form may be a part): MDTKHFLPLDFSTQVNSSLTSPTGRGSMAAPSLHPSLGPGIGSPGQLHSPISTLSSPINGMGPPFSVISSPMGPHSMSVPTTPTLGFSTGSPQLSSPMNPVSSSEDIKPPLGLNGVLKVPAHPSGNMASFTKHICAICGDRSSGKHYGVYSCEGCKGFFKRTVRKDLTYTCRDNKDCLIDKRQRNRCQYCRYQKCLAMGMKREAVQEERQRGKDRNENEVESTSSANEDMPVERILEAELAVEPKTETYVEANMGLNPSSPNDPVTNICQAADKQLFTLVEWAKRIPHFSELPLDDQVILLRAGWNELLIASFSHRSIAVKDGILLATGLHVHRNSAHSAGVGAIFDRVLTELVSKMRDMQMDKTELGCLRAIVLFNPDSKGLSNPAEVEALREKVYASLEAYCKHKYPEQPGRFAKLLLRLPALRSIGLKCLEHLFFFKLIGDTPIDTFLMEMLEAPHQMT
# Summary of the method: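 Measures exogenous chimeric NR-GAL4 activity in transfected HepG2 liver cells after 24 h of dosing. Induced reporter mRNA was detected by RT-PCR with capillary electrophoresis, and gain of signal was analysed against DMSO.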
# [16] = molecular target: Cellular tumor antigen p53 (Homo sapiens) (UniProt P04637); assay: TOX21_p53_BLA_p2_ratio: Tox21 HCT-116 p53 Agonism Beta-lactamase Assay, Ratio, Phase 2 (AID 2283592; active = hit-call score of the fitted dose curve at least 0.9, where 1 is the maximum)
# Cellular tumor antigen p53 (Homo sapiens), sequence (P04637 whole entry, looked up): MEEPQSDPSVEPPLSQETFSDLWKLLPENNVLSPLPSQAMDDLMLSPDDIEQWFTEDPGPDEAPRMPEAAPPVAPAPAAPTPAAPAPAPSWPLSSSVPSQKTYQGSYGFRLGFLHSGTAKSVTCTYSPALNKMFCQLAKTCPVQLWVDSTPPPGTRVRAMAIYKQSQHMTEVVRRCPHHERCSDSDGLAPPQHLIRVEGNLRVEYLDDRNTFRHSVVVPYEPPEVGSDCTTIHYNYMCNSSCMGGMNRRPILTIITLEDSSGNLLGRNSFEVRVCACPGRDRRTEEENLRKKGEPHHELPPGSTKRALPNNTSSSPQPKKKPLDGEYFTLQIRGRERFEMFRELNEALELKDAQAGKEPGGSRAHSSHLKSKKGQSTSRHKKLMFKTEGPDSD
# Summary of the method: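 Plated HCT116 p53-bla cells (4000/well) received compound after 5 h, then 16 h at 37C/5% CO2. CCF4-AM added, 2 h RT. Ratio of 460 to 530 nm emission taken as the p53 reporter signal.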
# [17] = molecular target: Cellular tumor antigen p53 (Homo sapiens) (UniProt P04637); assay: TOX21_p53_BLA_p3_ratio: Tox21 HCT-116 p53 Agonism Beta-lactamase Assay, Ratio, Phase 3 (AID 2283596; active = hit-call score of the fitted dose curve at least 0.9, where 1 is the maximum)
# Summary of the method: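 Cells were seeded at 4000/well, rested 5 h at 37C, then dosed with DMSO compound solutions (217-fold dilution) for 16 h. CCF4-AM substrate was loaded for 2 h at room temperature, and the 460/530 nm emission ratio was fitted for gain of signal versus DMSO.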
# [18] = molecular target: Cellular tumor antigen p53 (Homo sapiens) (UniProt P04637); assay: TOX21_p53_BLA_p5_ratio: Tox21 HCT-116 p53 Agonism Beta-lactamase Assay, Ratio, Phase 5 (AID 2283599; active = hit-call score of the fitted dose curve at least 0.9, where 1 is the maximum)
# Summary of the method: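 HCT-116 cells carrying a p53-inducible beta-lactamase reporter were seeded at 4000 cells/well and dosed after 5 h with compound in DMSO (217-fold dilution). After 16 h at 37C, CCF4-AM substrate was added for 2 h, and the 460/530 nm emission ratio was scored as gain-of-signal versus DMSO.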
# [19] = TOX21_p53_BLA_p5_viability: Viability Assessment in the Tox21 HCT-116 p53 Agonism Beta-lactamase Assay, Phase 5 (AID 2283600; active = hit-call score of the fitted dose curve at least 0.9, where 1 is the maximum)
# Summary of the method: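 Workflow: seed 4000 cells per well, wait 5 h, add compounds (DMSO, 217-fold dilution), incubate 16 h, load CCF4-AM 2 h, add CellTiter-Glo, read luminescence after 30 min.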
# [20] = molecular target: Cellular tumor antigen p53 (Homo sapiens) (UniProt P04637); assay: TOX21_p53_BLA_p4_ratio: Tox21 HCT-116 p53 Agonism Beta-lactamase Assay, Ratio, Phase 4 (AID 2283601; active = hit-call score of the fitted dose curve at least 0.9, where 1 is the maximum)
# Summary of the method: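 HCT116 cells carrying an inducible beta-lactamase reporter were plated at 4000 cells/well, rested 5 h, then exposed to compounds in DMSO (217-fold dilution) for 16 h at 37C. CCF4-AM substrate was loaded 2 h at room temperature; 460/530 nm emission ratio scored gain-of-signal versus DMSO.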
smiles,measurement,setting,value
CCC1CCC(=O)O1 (stereo not drawn),outcome,[1],inactive
same,outcome,[2],inactive
same,AC50,[3],27.3 µM (active)
same,outcome,[4],inactive
same,outcome,[5],inactive
same,outcome,[6],inactive
same,outcome,[7],inactive
same,outcome,[8],inactive
O=[N+]([O-])c1cc([N+](=O)[O-])c2ccccc2c1,AC50,[9],8.37 µM (active)
same,outcome,[1],inactive
same,outcome,[10],inactive
same,outcome,[2],inactive
same,outcome,[11],inactive
same,outcome,[12],inactive
same,outcome,[13],inactive
same,outcome,[5],inactive
same,outcome,[6],inactive
same,AC50,[14],6.62 µM (active)
same,outcome,[15],inactive
same,outcome,[7],inactive
same,outcome,[16],inactive
same,outcome,[17],inactive
same,outcome,[18],inactive
same,outcome,[19],inactive
O=[N+]([O-])C=Cc1ccccc1,AC50,[1],21.4 µM (active)
same,outcome,[10],inactive
same,outcome,[2],inactive
same,AC50,[11],31.2 µM (active)
same,outcome,[12],inactive
same,AC50,[3],56.8 µM (active)
same,AC50,[13],61.5 µM (active)
same,outcome,[4],inactive
same,AC50,[5],18.5 µM (active)
same,outcome,[6],inactive
same,AC50,[14],8.83 µM (active)
same,outcome,[15],inactive
same,outcome,[7],inactive
same,AC50,[16],8.76 µM (active)
same,outcome,[19],inactive
same,outcome,[20],inactive
same,outcome,[8],inactive
CC=Cc1ccc2c(c1)OCO2,outcome,[1],inactive
same,outcome,[10],inactive
same,outcome,[2],inactive
same,outcome,[11],inactive
same,outcome,[12],inactive
same,outcome,[3],inactive
same,outcome,[5],inactive
same,outcome,[14],inactive
same,outcome,[15],inactive
same,outcome,[7],inactive
same,outcome,[16],inactive
same,outcome,[17],inactive
same,outcome,[18],inactive
same,outcome,[20],inactive
same,outcome,[8],inactive
ClC1=C(Cl)[C@]2(Cl)[C@@H]3[C@@H](Cl)[C@H](Cl)C[C@@H]3[C@@]1(Cl)C2(Cl)Cl,outcome,[1],inactive
same,outcome,[10],inactive
same,outcome,[2],inactive
same,outcome,[12],inactive
same,outcome,[13],inactive
same,outcome,[4],inactive
same,outcome,[5],inactive
same,outcome,[6],inactive
same,outcome,[14],inactive
same,outcome,[7],inactive
same,outcome,[8],inactive
CC(=O)c1cc2c(cc1C)C(C)(C)C(C)CC2(C)C (stereo not drawn),AC50,[1],158 µM (active)
same,outcome,[10],inactive
same,outcome,[2],inactive
same,AC50,[11],75.5 µM (active)
same,outcome,[12],inactive
same,outcome,[13],inactive
same,AC50,[4],46.1 µM (active)
same,AC50,[5],64.3 µM (active)
same,outcome,[14],inactive
same,AC50,[15],22.8 µM (active)
same,outcome,[7],inactive
same,outcome,[16],inactive
same,outcome,[17],inactive
same,outcome,[18],inactive
same,outcome,[19],inactive
same,outcome,[20],inactive
same,AC50,[8],79.9 µM (active)
C=C(Cl)Cl,outcome,[1],inactive
same,outcome,[11],inactive
same,outcome,[12],inactive
same,AC50,[3],50.8 µM (active)
same,outcome,[13],inactive
same,outcome,[4],inactive
same,outcome,[5],inactive
same,outcome,[14],inactive
same,outcome,[19],inactive
same,outcome,[20],inactive
COC(=O)COc1ccc(Cl)cc1Cl,outcome,[10],inactive
same,outcome,[2],inactive
same,outcome,[3],inactive
same,outcome,[5],inactive
same,outcome,[15],inactive
same,outcome,[7],inactive
same,outcome,[17],inactive
same,outcome,[19],inactive
same,outcome,[20],inactive
